In PubChem BioAssay (Tox21):
Values joined by “and” are separate entries in the source; they are usually repeats but may differ in a detail not shown here. Identical values can stand only once. Records with an inconclusive call do not appear. A call without a number means that no potency is given here. More than one record can exist for a structure, and the calls need not agree. Active and inactive are the calls of the source. Calls come from the whole dose curve.

Target: Muscarinic acetylcholine receptor M1 (Homo sapiens) (UniProt P11229)
Assay: Cholinergic receptor muscarinic 1 (CHRM1) small molecule antagonists, cell-based qHTS assay (AID 1963588); note: nearly all actives have a fitted effect of over 40% in size; note: potency is the fitted concentration of half-maximal effect
Conditions: CHRM1-CHO antagonist mode, calcium flux fluorescence; series mostly up to 61.5 µM
How it was run: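 CHRM1-CHO calcium-flux assay, antagonist mode. Cells were seeded 18 h, dye-loaded 1 h at 37 C and given compound for 5 min at RT, then acetylcholine was added at 50nM. FDSS fluorescence was read 3 min; 15 concentrations, three runs.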

Muscarinic acetylcholine receptor M1 (Homo sapiens), sequence (P11229 whole entry, looked up): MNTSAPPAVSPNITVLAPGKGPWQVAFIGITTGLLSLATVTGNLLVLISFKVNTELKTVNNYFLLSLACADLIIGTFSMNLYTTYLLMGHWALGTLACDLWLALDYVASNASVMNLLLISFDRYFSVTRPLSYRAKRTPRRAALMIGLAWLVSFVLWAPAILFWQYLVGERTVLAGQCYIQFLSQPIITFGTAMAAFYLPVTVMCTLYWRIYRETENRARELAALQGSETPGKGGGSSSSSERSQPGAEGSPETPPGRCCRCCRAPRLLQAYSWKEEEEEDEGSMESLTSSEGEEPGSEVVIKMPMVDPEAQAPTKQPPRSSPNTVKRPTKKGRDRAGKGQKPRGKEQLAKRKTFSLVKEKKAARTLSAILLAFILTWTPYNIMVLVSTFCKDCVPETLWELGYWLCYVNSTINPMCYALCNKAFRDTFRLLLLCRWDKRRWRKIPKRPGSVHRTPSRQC

Structure (SMILES) | Potency
C=CC=O | inactive
CCC(C)(C#N)N=NC(C)(C#N)CC (centres undefined) | inactive
c1nc[nH]n1 | inactive
c1ccc(Nc2ccc3ccccc3c2)cc1 | inactive
CCOP(=O)(OCC)OP(=O)(OCC)OCC | inactive
Clc1ccccc1Cl | inactive
CCN(CC)C(=S)S | inactive
CC(C)Nc1nc(Cl)nc(NC(C)C)n1 | inactive
Nc1ccc(-c2ccc(N)c(N)c2)cc1N | inactive
CC(C)OS(C)(=O)=O | inactive
CCCCOC(=O)c1ccccc1C(=O)O | inactive
CC(=O)[O][Hg][c]1ccccc1 | inactive
CCCCCCCCCl | inactive
C#CCOS(=O)OC1CCCCC1Oc1ccc(C(C)(C)C)cc1 (centres undefined) | inactive
ClCC(Br)CBr (centres undefined) | inactive
CC(C)C#N | inactive
CCOC(=O)CC(SP(=O)(OC)OC)C(=O)OCC (centres undefined) | inactive
CCCCCON=O | inactive

Structure (SMILES) | Potency
FC(F)(F)c1ccc(Cl)cc1 | inactive
CON(C)C(=O)Nc1ccc(Cl)cc1 | inactive
COP(=S)(OC)Oc1ccc([N+](=O)[O-])cc1 | inactive
CCCCCCCCC(=O)NCc1ccc(O)c(OC)c1 | inactive
COc1c(C(C)(C)C)cc([N+](=O)[O-])c(C)c1[N+](=O)[O-] | inactive
Cc1ccc(N)cc1 | inactive
CCCCCCCCCCCCCCCC[N+](C)(C)C | 2.03 µM (active) and 840 nM (active)
CCc1cnc(C2=NC(C)(C(C)C)C(=O)N2)c(C(=O)O)c1 (centres undefined) | inactive
CCCCCBr | inactive
COP(=S)(OC)Oc1ccc(Sc2ccc(OP(=S)(OC)OC)cc2)cc1 | inactive
CC(=O)CCC(C)=O | inactive
CCOP(=O)(O)OCC (tested in a mixture with another compound) | inactive and 1.48 µM (active)
O=[N+]([O-])c1ccc(Cl)c(Cl)c1 | inactive
CC(C)(O)C(=O)Nc1ccc([N+](=O)[O-])c(C(F)(F)F)c1 | inactive
CCCCNC(=O)n1c(NC(=O)OC)nc2ccccc21 | inactive
CCC(Cl)[N+](=O)[O-] (centres undefined) | inactive
CCCCCCCCCCCC(=O)O | inactive
OC(Cc1ccccc1Cl)(Cn1cncn1)C1(Cl)CC1 (centres undefined) | inactive

Target: Muscarinic acetylcholine receptor M1 (Homo sapiens) (UniProt P11229)
Assay: Cholinergic receptor muscarinic 1 (CHRM1) small molecule agonists, cell-based qHTS assay (AID 1963589); note: nearly all actives have a fitted effect of over 35% in size; note: potency is the fitted concentration of half-maximal effect
Conditions: CHRM1-CHO cells, agonist mode, calcium flux fluorescence; series mostly up to 76.8 µM
How it was run: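 Each compound was tested at 15 concentrations across three independent runs on dye-loaded CHO cells stably expressing human CHRM1, reading intracellular calcium fluorescence kinetically at 1 sec intervals.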

Structure (SMILES) | Potency
C=CC=O | inactive
CCC(C)(C#N)N=NC(C)(C#N)CC (centres undefined) | inactive
c1nc[nH]n1 | inactive
c1ccc(Nc2ccc3ccccc3c2)cc1 | inactive
CCOP(=O)(OCC)OP(=O)(OCC)OCC | inactive
Nc1cccnc1 | inactive
Clc1ccccc1Cl | inactive
CCN(CC)C(=S)S | inactive
CC(C)Nc1nc(Cl)nc(NC(C)C)n1 | inactive
Nc1ccc(-c2ccc(N)c(N)c2)cc1N | inactive
CC(C)OS(C)(=O)=O | inactive
CCCCOC(=O)c1ccccc1C(=O)O | inactive
CC(=O)[O][Hg][c]1ccccc1 | 43.6 µM (active)
CCCCCCCCCl | inactive
C#CCOS(=O)OC1CCCCC1Oc1ccc(C(C)(C)C)cc1 (centres undefined) | inactive
O=S(=O)(O)OOS(=O)(=O)O | inactive
ClCC(Br)CBr (centres undefined) | inactive
CC(C)C#N | inactive

Structure (SMILES) | Potency
CCOC(=O)CC(SP(=O)(OC)OC)C(=O)OCC (centres undefined) | inactive
CCCCCON=O | inactive
FC(F)(F)c1ccc(Cl)cc1 | inactive
CON(C)C(=O)Nc1ccc(Cl)cc1 | inactive
COc1c(C(C)(C)C)cc([N+](=O)[O-])c(C)c1[N+](=O)[O-] | inactive
Cc1ccc(N)cc1 | inactive
CCc1cnc(C2=NC(C)(C(C)C)C(=O)N2)c(C(=O)O)c1 (centres undefined) | inactive
CCCCCBr | inactive
COP(=S)(OC)Oc1ccc(Sc2ccc(OP(=S)(OC)OC)cc2)cc1 | inactive
CC(=O)CCC(C)=O | inactive
CCOP(=O)(O)OCC (tested in a mixture with another compound) | inactive
O=[N+]([O-])c1ccc(Cl)c(Cl)c1 | inactive
CC(C)(O)C(=O)Nc1ccc([N+](=O)[O-])c(C(F)(F)F)c1 | inactive
CCCCNC(=O)n1c(NC(=O)OC)nc2ccccc21 | inactive
CCC(Cl)[N+](=O)[O-] (centres undefined) | inactive
CCCCCCCCCCCC(=O)O | inactive
OC(Cc1ccccc1Cl)(Cn1cncn1)C1(Cl)CC1 (centres undefined) | inactive

Tested on: not listed separately
Assay: cAMP Responsive Elements (CRE) small molecule agonists, cell-based qHTS assay (AID 1963590)
Conditions: CRE-bla HEK293T, beta-lactamase FRET ratio, 3 h; series mostly up to 92.4 µM
How it was run: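 Cell line: CRE-bla HEK 293T; medium DMEM/10% dialyzed FBS/0.1 mM NEAA/1 mM pyruvate/25 mM HEPES; 3 h compound exposure; beta-lactamase FRET readout after 2 h substrate loading at RT.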

Structure (SMILES) | Potency
C=CC=O | inactive
CCC(C)(C#N)N=NC(C)(C#N)CC (centres undefined) | inactive
c1nc[nH]n1 | inactive
CCOP(=O)(OCC)OP(=O)(OCC)OCC | inactive
Nc1cccnc1 | inactive
Clc1ccccc1Cl | inactive
CCN(CC)C(=S)S | inactive
CC(C)Nc1nc(Cl)nc(NC(C)C)n1 | inactive
Nc1ccc(-c2ccc(N)c(N)c2)cc1N | inactive
CC(C)OS(C)(=O)=O | inactive
CCCCOC(=O)c1ccccc1C(=O)O | inactive
CCCCCCCCCl | inactive
O=S(=O)(O)OOS(=O)(=O)O | inactive
ClCC(Br)CBr (centres undefined) | inactive
CC(C)C#N | inactive
CCOC(=O)CC(SP(=O)(OC)OC)C(=O)OCC (centres undefined) | inactive
CCCCCON=O | inactive

Structure (SMILES) | Potency
FC(F)(F)c1ccc(Cl)cc1 | inactive
CON(C)C(=O)Nc1ccc(Cl)cc1 | inactive
COP(=S)(OC)Oc1ccc([N+](=O)[O-])cc1 | inactive
CCCCCCCCC(=O)NCc1ccc(O)c(OC)c1 | inactive
COc1c(C(C)(C)C)cc([N+](=O)[O-])c(C)c1[N+](=O)[O-] | inactive
Cc1ccc(N)cc1 | inactive
CCc1cnc(C2=NC(C)(C(C)C)C(=O)N2)c(C(=O)O)c1 (centres undefined) | inactive
CCCCCBr | inactive
COP(=S)(OC)Oc1ccc(Sc2ccc(OP(=S)(OC)OC)cc2)cc1 | inactive
CC(=O)CCC(C)=O | inactive
CCOP(=O)(O)OCC (tested in a mixture with another compound) | inactive
O=[N+]([O-])c1ccc(Cl)c(Cl)c1 | inactive
CCCCNC(=O)n1c(NC(=O)OC)nc2ccccc21 | inactive
CCC(Cl)[N+](=O)[O-] (centres undefined) | inactive
CCCCCCCCCCCC(=O)O | inactive
OC(Cc1ccccc1Cl)(Cn1cncn1)C1(Cl)CC1 (centres undefined) | inactive
